NS1 function inh: qHTS Assay for Inhibitors of Influenza NS1 Protein Function; Potency, µM (series often up to 46.1 µM); hit rate 0.4% among 270,000; calls by dose curve; further: actives are rising curves; nearly all actives have a fitted effect of over 50% in size
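Read-out: OD600 growth recovery of NS1-expressing budding yeast. Cells grown overnight at 30C in -URA glucose medium, washed, resuspended and diluted 1:100 in 2% galactose assay medium, pH 6.0. Same strain lacking NS1 served as positive control.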
SARS PLpro yeast: qHTS of Yeast-based Assay for SARS-CoV PLP; S. cerevisiae expressing SARS-CoV PLpro, growth rescue; Potency, µM (highest dose often 32.9 µM), usual class: activators; hit rate 0.19% among 330,000; calls by dose curve; further: nearly all actives have a fitted effect of over 55% in size
Pf growth 48h: Primary qHTS for delayed death inhibitors of the malarial parasite plastid, 48 hour incubation. P. falciparum luciferase growth in erythrocytes, 48 h. Potency, µM (titrated, usually from 28.7 µM), hits mostly inhibitors. hit rate 5.9% among 310,000. AID 504832, 2011
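Firefly luciferase activity from engineered P. falciparum reports growth; inhibitors lower the luminescent signal. Cultures contained 2% hematocrit erythrocytes at 0.1% final parasitemia.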
Pf growth 96h: Primary qHTS for delayed death inhibitors of the malarial parasite plastid, 96 hour incubation | P. falciparum luciferase reporter growth, 96 h | Potency, µM (series often up to 28.7 µM), usual class: inhibitors | hit rate 6.9% among 320,000 | AID 504834, 2011
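Two-generation exposure (96 h) targets delayed-death phenotype. Reporter parasites carrying integrated firefly luciferase, in red cells at 2% hematocrit and 0.05% parasitemia final, kept at 37 C, 5% CO2; luminescence loss indicates inhibition.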
RE007 growth inh: qHTS Assay for Inhibitors of the HIV-1 protein Vpr | S. pombe RE007 Vpr strain, BacTiter-Glo ATP luminescence, 24 h | Potency, µM (highest dose often 92.2 µM), most hits filed as inhibitors | hit rate 0.21% among 360,000 | AID 651644, 2012; active means well fitted falling curve with a large enough effect; inconclusive means small, poorly fitted or top-dose-only effect; inactive means no such curve, though single readings can be large or run the other way; further: nearly all actives have a fitted effect of over 50% in size
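Fission yeast strain RE007, carrying one chromosomally integrated HIV-1 vpr copy, was seeded at OD 0.01 in PMG+AL medium with 23 nL pinned compound. After 24 h at 30 °C and 99% humidity, viability was read by BacTiter-Glo luminescence.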
Each line names hits and unclear results; the compound was inactive in the other large screens. In the library only some 9.5% were active in any assay of this set; here they are far more common. Unless noted, the call rests on the fitted dose curve; in most records, active means well fitted inhibition curve with a large enough effect; inconclusive means small, poorly fitted or top-dose-only effect, or another doubt; inactive means no such curve, though single readings can be large or run the other way.

CCCCCNC(=O)c1[nH]c(C(F)(F)F)nc1-c1ccccc1	none (no result: NS1 function inh, SARS PLpro yeast, Pf growth 48h, Pf growth 96h)
CCN(CC)CCN1C(=O)C(=O)/C(=C(/O)c2ccc(OC)cc2)C1c1ccco1 (configuration not stated)	Pf growth 96h 0.93µM
CCOC(=O)C1CCCN(C(=O)c2cn(CC)c(=O)c3cc(OC)c(OC)cc23)C1 (configuration not stated)	Pf growth 96h 1µM
CCCNC(=O)C1(C)CCCN(Cc2csc3ccccc23)C1 (configuration not stated)	none (no result: NS1 function inh, SARS PLpro yeast, Pf growth 48h, Pf growth 96h)
Cc1ccc2c(c1C)NC(C)CC2C (configuration not stated)	Pf growth 48h 13µM, Pf growth 96h inconclusive
Cc1ccccc1C(=O)Nc1ccccc1N1CCN(C(=O)c2ccccc2)CC1	Pf growth 48h 12µM
O=C(Oc1ccc(OC(=O)c2ccncc2)cc1)c1ccncc1	none (no result: SARS PLpro yeast, Pf growth 48h, Pf growth 96h)
COc1cccc(NS(=O)(=O)c2cc3c(cc2C)N(C(C)=O)CCO3)c1	Pf growth 96h inconclusive
C=CCNc1nc(-c2ccccc2)nc(-n2ccnc2)n1	Pf growth 48h 13µM, Pf growth 96h inconclusive
CCSC1=C(C#N)C2(CCCC2)C(C#N)=C(N)N1	Pf growth 48h 9.3µM
COc1ccc(N(Cc2cc3cc(OC)ccc3[nH]c2=O)C(=O)C2CCCO2)cc1 (configuration not stated)	Pf growth 48h inconclusive
COc1ccc2sc(N(CCCN(C)C)C(=O)c3ccc(S(=O)(=O)N4CCc5ccccc5C4)cc3)nc2c1	Pf growth 48h inconclusive, Pf growth 96h inconclusive (no result: NS1 function inh)
Cc1ccccc1CN1CCC(CNC(=O)C2CCCN(c3ncnc4c3nc3n4CCCCC3)C2)CC1 (configuration not stated)	Pf growth 48h 11.7µM, Pf growth 96h 6.57µM
Cc1cc(OCC(O)CN)ccc1Cl (configuration not stated)	Pf growth 96h 0.74µM (no result: NS1 function inh)
COc1ccc(CN(C)C(c2ccccc2)c2nnnn2-c2ccccc2C)c(OC)c1C (configuration not stated)	Pf growth 48h inconclusive
CCc1ccc(/C=C2\Oc3c(ccc(O)c3CN3CCN(C)CC3)C2=O)cc1	Pf growth 48h inconclusive, Pf growth 96h inconclusive
N#Cc1c(N)nc2c(c1-c1ccc3c(c1)OCO3)CCc1ccccc1-2	Pf growth 48h 4.1µM
COc1cc(CC2COC(c3ccc(O)c(OC)c3)C2COC(C)=O)ccc1O (configuration not stated)	Pf growth 96h 10.4µM
C=CCOc1ccc(/C(O)=C2\C(=O)C(=O)N(CCOC)C2c2cccnc2)cc1 (configuration not stated)	none
O=C(Nc1ccc(Cl)cc1)c1ccc(-n2cncn2)c([N+](=O)[O-])c1	Pf growth 48h inconclusive, Pf growth 96h inconclusive
c1ccc(CN2CCN(Cc3ccc4ccccc4c3)CC2)cc1	Pf growth 48h inconclusive, Pf growth 96h 0.93µM
CN(CC1COc2ccccc2O1)C(=O)CSc1ncccn1 (configuration not stated)	none (no result: NS1 function inh, Pf growth 48h, Pf growth 96h)
Cc1ccc(-c2nnc(SCC(=O)N(CC(C)C)c3c(N)n(Cc4ccccc4)c(=O)[nH]c3=O)n2N)cc1	Pf growth 48h inconclusive
COC(=O)c1nc(N)sc1-c1ccccc1	Pf growth 96h 9.3µM
S=C(NCCNC(=S)Nc1ccccc1)Nc1ccccc1	Pf growth 96h inconclusive
Cc1cc2c(c(=O)n1Cc1ccc3c(c1)OCO3)C(c1cccnc1)C(C#N)=C(N)O2 (configuration not stated)	SARS PLpro yeast inconclusive, Pf growth 48h 12µM
COc1ccc(-c2nnc(SCC(=O)N3CCCC3=O)n2N)cc1OC	none (no result: NS1 function inh, Pf growth 48h, Pf growth 96h)
CC(NC(=O)CNC(=O)c1ccccc1Br)c1cccs1 (configuration not stated)	none (no result: NS1 function inh)
Cc1nn(-c2ccccc2)c(C)c1C(=O)OC(C)C(=O)NC1CCCCC1 (configuration not stated)	none (no result: NS1 function inh, Pf growth 48h, Pf growth 96h)
Cc1cccc(NC(=O)c2cc(NC(=O)c3ccco3)ccc2N2CCCCC2)c1	Pf growth 48h 4.7µM, Pf growth 96h inconclusive
Clc1ccc(OCc2nn3c(C4CCCCC4)nnc3s2)cc1	Pf growth 96h 9.3µM
CC(C)CNC(=O)c1ccc(NC(=O)c2cccs2)cc1	none (no result: RE007 growth inh)
Cn1c(-[n+]2c(-c3ccccc3)cc(-c3ccccc3)cc2-c2ccccc2)nc2cc([N+](=O)[O-])ccc21	Pf growth 48h 13µM, Pf growth 96h 3.3µM
COc1cccc(C(C(=O)Nc2ccc(F)cc2)N(C(=O)Cn2nnc3ccccc32)C2CC2)c1 (configuration not stated)	NS1 function inh inconclusive, Pf growth 48h inconclusive, Pf growth 96h 10µM
Oc1cccc(/C=N/Nc2cc(N3CCOCC3)nc(N3CCOCC3)n2)c1	none (no result: RE007 growth inh)
CC1(C)Cc2cccc(Oc3ccc(S(=O)(=O)N4CCCCC4)cn3)c2O1	Pf growth 48h 13µM, Pf growth 96h inconclusive (no result: NS1 function inh)
N#Cc1c(NC(=O)COC(=O)C2CC3C=CC2C3)oc(-c2ccccc2)c1-c1ccccc1 (configuration not stated)	NS1 function inh inconclusive, Pf growth 96h 9.3µM
Cc1ccc(-c2nc(CN(Cc3cnn(C)c3)C(C)C)c(C)o2)o1	Pf growth 96h 7.4µM
CCCC12CN3CC(CCC)(CN(C1)C3c1ccccn1)C2=O (configuration not stated)	Pf growth 48h 9.3µM (no result: Pf growth 96h)
Nc1cc(-c2cccc(F)c2)nn1S(=O)(=O)c1cccc2nsnc12	Pf growth 96h 1.65µM
S=C(NC1CCCC1)N1CCN(c2ccccn2)CC1	Pf growth 96h 2.1µM (no result: RE007 growth inh)
CC(C)(CNC(=O)c1cccc(NS(=O)(=O)c2ccc(Br)cc2)c1)N1CCOCC1	none
COc1ccc([C@]23Cc4ccccc4C(O2)c2c(cc(C)n(Cc4ccccc4)c2=O)O3)cc1	Pf growth 48h inconclusive, Pf growth 96h inconclusive (no result: RE007 growth inh)
C(=C1c2ccccc2-c2ccccc21)c1ccccn1	none (no result: NS1 function inh, SARS PLpro yeast, Pf growth 48h, Pf growth 96h)
COc1ccccc1CNC(=O)COC(=O)CCN1C(=O)C2CC=CCC2C1=O (configuration not stated)	none (no result: NS1 function inh, SARS PLpro yeast, Pf growth 48h, Pf growth 96h)
COc1cccc(CC2(CO)CCCN(Cc3cn[nH]c3-c3ccc(F)cc3)C2)c1 (configuration not stated)	Pf growth 48h inconclusive, RE007 growth inh inconclusive
COc1cc(/C=N/Nc2nc3c(c(=O)n(C)c(=O)n3C)n2Cc2ccccc2)ccc1OC(=O)c1ccco1	Pf growth 48h 10µM, Pf growth 96h 9.3µM
O=C1C=CC2=C3c4cc(O)c(O)cc4CC3(O)COC2=C1O (configuration not stated)	none (no result: NS1 function inh, SARS PLpro yeast, Pf growth 48h, Pf growth 96h)
CCOC(=O)C1(C)CCCN(C(=O)c2ccc(OC)c(OC)c2)C1 (configuration not stated)	none (no result: NS1 function inh, SARS PLpro yeast, Pf growth 48h, Pf growth 96h)
COc1ccc(OC)c(-c2nn(-c3ccccc3)cc2C(=O)N2CCc3ccccc3C2)c1	Pf growth 48h 10µM, Pf growth 96h inconclusive (no result: NS1 function inh)
Nc1ncnc2c([C@@H]3O[C@@H](CO)[C@H](O)[C@@H]3O)nsc12	none (no result: SARS PLpro yeast, Pf growth 48h, Pf growth 96h, RE007 growth inh)
